High-throughput results (PubChem)
This is a sample that favours compounds with a hit; in the whole collection about 4.8% have one here.
HIF act – HIF pathway transcriptional activation. U2OS HRE-luciferase reporter, luminescence; normalized: DMSO 0%, desferrioxamine 100%. activation, % at 7.5 µM (by protocol). 0.32% of 300,000 active. AID 1910;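 active means mean activation of at least 10% of the iron chelator positive control signal, with at least half of replicates also reaching 10%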
ALR H2O2 inh – inhibitors of human sulfhydryl oxidase ALR; P55789; purified ALR, DTT oxidation, H2O2 HRP-luminol luminescence; inhibition, % (concentration not given with the values); 3.8% of 290,000 active; AID 485317;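 active means mean replicate inhibition above about 79%, with every replicate also reaching it, limit read from the data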
Target sequence (P55789 whole entry, looked up): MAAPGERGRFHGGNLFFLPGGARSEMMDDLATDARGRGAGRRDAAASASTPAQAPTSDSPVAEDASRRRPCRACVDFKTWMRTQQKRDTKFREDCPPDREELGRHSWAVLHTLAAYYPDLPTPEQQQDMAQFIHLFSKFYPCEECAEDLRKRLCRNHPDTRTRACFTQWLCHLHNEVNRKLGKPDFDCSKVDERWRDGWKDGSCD
Mot1-301 SUMO – SUMOylation pathway inhibition by Mot1-301 growth rescue | S. cerevisiae Mot1-301 growth rescue, ATP luminescence, 38.5C; percent above DMSO median, 100 means doubled | growth rescue, % at 18.8 µM | 1% of 320,000 active | AID 2716;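 active means every valid replicate shows activation above 250% relative to neutral control wells; inactive means the rest, any valid replicate at or below 250%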;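 further: OY570 slx delta 5 strain wells were the positive control but not used for scaling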
AI-2 QS mod – Vibrio harveyi AI-2 quorum sensing modulation; Vibrio harveyi JMH597 AI-2 luminescence/OD600 ratio, 9 h; stronger effect = lower value; strain lacks LuxN and CqsS sensors; 0 = neutral-control median; 0.4% of 300,000 active; activity change, % at 7.5 µM; AID 2094; in the data active means activity change below about -75%, passing the limit was not always enough;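 further: luminescence divided by OD600 gain over 9 h not by final OD600 alone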
An asterisk follows results filed as active; / = not tested or not shown; + = active, no number.

SMILES	HIF act	ALR H2O2 inh	Mot1-301 SUMO	AI-2 QS mod
Cc1nc(C)c(-c2csc(Nc3ccc(O)c(C(=O)O)c3)n2)s1	0	89*	6	6
O=C(O)c1ccc(N/N=C/C2=C(N3CCOCC3)C(=C\c3ccccc3)/CC2)cc1	0	97*	59	56
O=C(/C=C/Sc1ccccc1)c1ccc(Cl)cc1	4	-20	-4	-53
O=C1C=C(c2cc(C(F)(F)F)cc(C(F)(F)F)c2)C[C@@H](c2ccc(Cl)cc2)C1	/	0	30	/
CCCN1C(=O)c2cc(C(=O)NC3CCCCCC3)ccc2C1O (stereo unspecified)	/	96*	30	18
O=C(O)c1ccccc1/C=N/NC(=O)C1CCCC1	0	-21	-4	26
COc1ccc(CC(=O)Nc2ccc(S(=O)(=O)Nc3cc(C)on3)cc2)cc1	0	/	7	-92*
CC(C)n1nc(C(=O)Nc2cccc(S(=O)(=O)N3CCOCC3)c2)c2ccccc2c1=O	/	-24	-17	/
CC(Sc1nc(N)cc(=O)[nH]1)C(=O)NC1CCCCC1 (stereo unspecified)	/	/	+	/
CCC(C)NC(=O)c1ccc(CSCc2ccc(Cl)cc2)o1 (stereo unspecified)	1	84*	-7	4
Cc1nc(-c2cccc(N)c2)cs1	/	99*	-31	12
O=C(O)c1cnn(-c2ccccc2)c1-c1ccncc1	1	-1	322*	20
COc1cc(C(=O)NCC(=O)NNC(=O)C2COc3ccccc3O2)cc(OC)c1OC (stereo unspecified)	/	-3	-6	/
NC(=O)c1ccc(-n2nnnc2SCC(=O)c2ccc(O)c(O)c2)cc1	-1	96*	-15	-14
C=C1N(c2ccc(Cl)cc2)C(=O)OC1(C)C	0	1	66	16
COCCNC(=O)c1c[nH]c2ccc(S(=O)(=O)N(C)c3ccc(C)c(C)c3)cc2c1=O	0	-16	-24	-10
COc1ccc(NC(=O)CSc2nc3sc4c(c3c(=O)n2-c2ccc(OC)cc2)CCN(C)C4)cc1	2	98*	-5	15
COc1ccc2[nH]cc(CCNC(=O)COc3cc(C)cc4oc(=O)cc(C)c34)c2c1	1	0	4	0
COc1ccc(-c2c(C)oc3cc(O)cc(O)c3c2=O)cc1OC	0	/	-24	19
N#Cc1nc(-c2ccco2)oc1NCCc1ccccc1	0	98*	/	53
Cc1nn(C)c(C)c1S(=O)(=O)NCCc1ccc(Cl)cc1	0	-1	7	/
CCn1c(SCC(=O)c2ccccc2)nnc1-c1ccoc1C	-2	84*	-14	1
CC(=O)Nc1ccc(Nc2nc(C)c([N+](=O)[O-])c(Nc3ccc(NC(C)=O)cc3)n2)cc1	469*	-5	9	15
Cc1ccc(OCC(=O)Sc2ccc(C)cc2)cc1	0	100*	-1	17
COc1ccccc1-c1cc(C(F)(F)F)nc(S(=O)(=O)CCCC(=O)NC(C)C)n1	24*	8	37	0
SMILES	HIF act	ALR H2O2 inh	Mot1-301 SUMO	AI-2 QS mod
Cc1ccc2oc(C(=O)Nc3ccc(S(=O)(=O)Nc4onc(C)c4C)cc3)c(C)c2c1	1	98*	4	10
CC(C)(C)NC(=O)c1ccc(COc2ccc(Cl)cc2Cl)o1	0	/	59	2
O=C(CN1C(=O)NC2(CCCC2)C1=O)N1CCN(S(=O)(=O)c2cc(Cl)ccc2Cl)CC1	/	-4	18	/
CC(=O)Nc1ccc(S(=O)(=O)Nc2cccc(-n3c(C)nc4ccccc4c3=O)c2)cc1	-2	-1	1	20
CCOC(=O)C1CCN(CC(C)(C)NS(=O)(=O)c2ccc(Cl)cc2)CC1	0	/	338*	9
Cc1ccc(NCc2ccccc2O)cc1C	1	91*	22	-43
Cc1ccc(C(c2c(O)nc3n(c2=O)CCS3)c2c(O)nc3n(c2=O)CCS3)cc1	0	97*	-3	20
Cc1ccc(C(=O)NCc2ccc3c(c2)CCO3)cc1C	2	-3	3	-53
Cc1ccc(NC2CCCN(C(=O)c3cnc4ccccn4c3=O)C2)cc1C (stereo unspecified)	0	/	432	-1
CCc1ccc(N(C(=O)Cn2nnc(-c3ccccc3)n2)C(C(=O)NC2CCCCC2)c2ccccn2)cc1 (stereo unspecified)	1	-9	-18	20
Cc1ccc(C(=O)Nc2ncccc2O)cc1S(=O)(=O)N1CCCCC1	-8	/	-2	-8
Cc1ccc(C(=O)CSc2nnc(-c3ccco3)n2Cc2ccccc2)cc1	6	2	-1	17
